According to PubChem BioAssay (EPA / NIEHS):
Results filed as inconclusive are left out. Activity calls are given as the source filed them. The calls were made as follows: active = hit-call score of the fitted dose curve at least 0.9, where 1 is the maximum; inconclusive = response in the unintended direction; inactive = score below 0.9.

experiment: CCTE_Mundy_HCI_hNP1_CellTiter: CCTE's Cell Titer-Glo 2 Assay in human neuroprogenitor cells for Viability, Mundy Lab (AID 2284241);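 as to AC50: a hit is a drop in ATP luminescence versus DMSO meaning reduced viability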
Protocol: CCTE_Mundy_HCI_hNP1_CellTiter is a multiplexed, cell-based-readout assay that uses neural stem cells derived from a neuroepithelial cell lineage of WA09 embryonic cells with measurements taken at […] after chemical dosing in a microplate: 96-well plate.CCTE_Mundy_HCI_hNP1_CellTiter is one component of the CCTE_Mundy_HCI_hNP1_CellTiter assay. It measures cell viability related to ATP content using Luminescent Reporter.Data from the assay component CCTE_Mundy_HCI_hNP1_CellTiter was analyzed at the endpoint CCTE_Mundy_HCI_hNP1_CellTiter in the positive analysis fitting direction relative to DMSO as the negative control and baseline of activity. Using a type of viability reporter, loss -of-signal activity can be used to understand viability effects.
Human neural progenitor cells (hNP1) were obtained as cryopreserved cells from ArunA Biomedical, Athens Georgia. Cells are plated on pre-coated poly-L-ornithine/laminin clear bottom and opaque 96 well plates (day 0). Plates are placed in a 37 °C, 5% CO2 incubator for 40 to 44 hours at which time plates are removed from the incubator and 10 uL of a freshly made chemical solution is added to each well. Cell viability was based on number of cells per field or determined in sister plates using the CellTiter-Glo luminescent assay (Promega) which measures the amount of ATP present in each well. Twenty-four hours after chemical treatment, 50ul of CellTiter-Glo assay buffer was added to each well and the plate incubated for 30min at room temperature. Luminescence was then recorded in each well using a FLUOstar Optima plate reader (BMG LABTECH, Cary, NC).

Row | SMILES | outcome | AC50
1 | CCC(C)(C)C(=O)OC1=C(c2ccc(Cl)cc2Cl)C(=O)OC12CCCCC2 | inactive | 
2 | COP(=O)(OC)OC=C(Cl)Cl | inactive | 
3 | CNC(=O)CSP(=S)(OC)OC | inactive | 
4 | CC[C@H](C)[C@H]1O[C@]2(C=C[C@@H]1C)C[C@@H]1C[C@@H](C/C=C(\C)[C@@H](O[C@H]3C[C@H](OC)[C@@H](O[C@H]4C[C@H](OC)[C@@H](O)[C@H](C)O4)[C@H](C)O3)[C@@H](C)/C=C/C=C3\CO[C@@H]4[C@H](O)C(C)=C[C@@H](C(=O)O1)[C@]34O)O2 (tested in a mixture with another compound) |  | 3.34 µM (active)
5 | CC(C)N(C(=O)COc1nnc(C(F)(F)F)s1)c1ccc(F)cc1 | inactive | 
6 | O=S(=O)(O)C(F)(F)C(F)(F)C(F)(F)C(F)(F)C(F)(F)C(F)(F)C(F)(F)C(F)(F)F | inactive | 
7 | O=S1OCC2C(CO1)C1(Cl)C(Cl)=C(Cl)C2(Cl)C1(Cl)Cl (configuration not stated) |  | 12 µM (active)
8 | O=C(O)COc1ccc(Cl)cc1Cl | inactive | 
9 | CC1(C)C(C=C(Cl)Cl)C1C(=O)OC(C#N)c1ccc(F)c(Oc2ccccc2)c1 (configuration not stated) | inactive | 
10 | CC1(c2ccc(Oc3ccccc3)cc2)OC(=O)N(Nc2ccccc2)C1=O (configuration not stated) |  | 10.9 µM (active)
11 | O=[N+]([O-])/N=C1\NCCN1Cc1ccc(Cl)nc1 | inactive | 
12 | COP(=S)(OC)Oc1ccc([N+](=O)[O-])cc1 | inactive | 
